Data from PubChem BioAssay AID720553 (National Center for Advancing Translational Sciences (NCATS), 2013).
The whole screen tested about 340,000 compounds, of which about 3,300 (0.97%) were called active.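 The calls were made as follows: active = maximum activity change below -70%; inconclusive = maximum activity change from -70% to -50%; inactive = maximum activity change above -50%.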 The list comes from a sample in which actives are over-represented; it also holds similar structures and randomly drawn compounds.

These compounds were tested on Potassium voltage-gated channel subfamily H member 2, brain isoform KCNH2 3.1 (human) (assay: qHTS for Inhibitors of KCHN2 3.1: Mutant qHTS). Settings: U2OS KCNH2 3.1, thallium flux FluxOr; active compounds read low.
Method in brief: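 Kinetic fluorescence (2 min after stimulation buffer) measures Tl+ influx through KCNH2 3.1 expressed by viral transduction in U2OS cells; the rate constant is normalized against DMSO controls serving as positive and negative references.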
% is scaled to controls: 0 for no effect and ±100 for the full control effect.

Structure (SMILES)	activity change
COc1ccc(Nc2ccc3ccccc3c2)cc1	-0.36% (inactive)
Cc1cc2cc3n(c2nn1)N=C(Cl)CC3	-0.335% (inactive)
Cc1ccc(C)c(NC(=S)NNC(=O)c2csc(C)c2)c1	-0.222% (inactive)
COc1ccc2c(CN3CCN(S(=O)(=O)c4cccs4)CC3)cc(=O)oc2c1	-11.7% (inactive)
Cc1cccc2sc(N(CCCN(C)C)C(=O)CCS(=O)(=O)c3ccccc3)nc12	-7.9% (inactive)
Cc1ccc(Oc2ccc3c(c2)C(=O)N(c2cccc4cccnc24)C3=O)cc1	-1.2% (inactive)
O=C1NC(Cc2ccccc2)c2nc3ccc(Br)cc3c(=O)n2-c2cc3ccccc3cc21 (centres undefined)	-16.2% (inactive)
CCN(CC)C(=O)C1=C(C)N(Cc2ccc(OC)cc2)C(=O)C(CC(=O)NCc2ccco2)C1 (centres undefined)	22.6% (inactive)
Cn1c(CNC(=O)c2ccccc2F)nnc1SCc1ccc(F)cc1	18.4% (inactive)
CCOC(=O)C1(CCOc2ccccc2)CCN(Cc2cc(OC)cc(OC)c2)CC1	-108% (active)
Cc1cc(-c2ccc(C)c(S(=O)(=O)NC(C)Cc3ccco3)c2)on1 (centres undefined)	-6.2% (inactive)
CNC(=O)CSc1nnc(CCc2ccccc2)n1-c1ccccc1	-7.79% (inactive)
O=C(N/C(=C\c1ccc([N+](=O)[O-])cc1)C(=O)N1CCCCC1)c1ccco1	-4.37% (inactive)
Cc1ccc2nc(N(CCN(C)C)C(=O)C3=COCCO3)sc2c1	-3.64% (inactive)
CN1OC[C@@H]2CN[C@H](c3ccc(-c4ccccc4)cc3)C[C@@H]21	-8.66% (inactive)
C[C@@H]1CN([C@@H](C)CO)C(=O)CCCn2nncc2CO[C@H]1CN(C)Cc1ccc(C(F)(F)F)cc1	15.2% (inactive)
CCc1nccn1S(=O)(=O)c1cccc([N+](=O)[O-])c1	-98.3% (active)
COc1ccc(NC(=O)CN(C)C(=O)c2cc(C)oc2C)cc1	-19.2% (inactive)
O=C(NCCOc1ccccc1)N1[C@H]2CC[C@@H]1C=C(c1ccc(F)cc1OCc1ccccc1)C2	-21.8% (inactive)
C[C@H]1CN(c2ccc(Br)cc2)C(=O)[C@@H]1CC(=O)Nc1ccc(Br)cc1	0.444% (inactive)
Cc1ccc(OCC(=O)Nc2ccccc2C(=O)NC2CC2)cc1	21% (inactive)
CC1(C)CN(Cc2cccnc2)C(=O)[C@H]1CC(=O)Nc1ccc(Br)cc1	-12% (inactive)
CSc1nnc(CNC(=O)c2ccccc2)n1-c1ccc(F)cc1	-88.2% (active)

Structure (SMILES)	activity change
O=C(CN1CCCCC1)Nc1ccccc1C(=O)NC1CC1	-2.8% (inactive)
O=C(COC(=O)c1cncc(Br)c1)Nc1ccc(S(=O)(=O)N2CCOCC2)cc1	-6.79% (inactive)
C[C@@H]1CN([C@H](C)CO)S(=O)(=O)c2ccc(C#CC3CCCCC3)cc2O[C@H]1CN(C)C(=O)Cc1ccncc1	-2.79% (inactive)
COc1cccc(NC(=O)CN(C)C(C)C(=O)Nc2ccc(C#N)cc2)c1 (centres undefined)	3.52% (inactive)
Cc1ccc(C(=O)NNC(=O)c2cc3cc4ccccc4nc3s2)cc1	-14.6% (inactive)
Cc1cccc(NC(=O)CSCC(=O)Nc2nnc(C3CC3)s2)c1	-6.65% (inactive)
Cc1ccccc1NC(=O)Cc1nc(COC(=O)CNC(=O)c2ccc(Cl)cc2Cl)cs1	-9.74% (inactive)
Cc1ccc(NC(=O)Cn2sc3ccccc3c2=O)cc1	8.97% (inactive)
CN(Cc1c(F)cccc1Cl)C(=O)COC(=O)Cn1cnc2ccccc2c1=O	2.53% (inactive)
CC(C)(C)OC(=O)CNC(=O)c1[nH]cnc1C(=O)N[C@@H](Cc1ccccc1)C(=O)OCc1ccccc1	-2.87% (inactive)
CCCCN(C)CCCNC(=O)c1cc(-c2cccs2)nc2ccccc12	-71.7% (active)
O=C(CCN1CCN(C/C=C/c2ccccc2)CC1)Nc1ccccc1Cl	-111% (active)
O=C(c1ncn2c1c(=O)[nH]c1ccccc12)N1CCc2ccccc2C1	-7.26% (inactive)
CCOC(=O)C1CCN(Cc2c(C(=O)N3CCOCC3)nc3c(C)cccn23)CC1	-6.64% (inactive)
Cc1ccc(CN(C)Cc2cc(=O)oc3cc(C)c(Cl)cc23)cc1	-12.5% (inactive)
N#CCCN(C(=S)Nc1ccc(Cl)c(Cl)c1)C1CCCCC1	-7.86% (inactive)
COc1ccc(C2=NS(=O)(=O)N(C)C(C(=O)N(C)Cc3ccccc3)=C2)cc1	7.33% (inactive)
COc1ccc(N2CC(NS(=O)(=O)c3ccc4ccccc4c3)CC2=O)cc1 (centres undefined)	-102% (active)
O=C(c1ccc(N2CCOCC2)c([N+](=O)[O-])c1)N1CCN(c2ccccc2F)CC1	1.08% (inactive)
COc1ccc(OC)c(C(=O)NC2CCCc3c2cnn3-c2cc(C)cc(C)c2)c1 (centres undefined)	-6.38% (inactive)
CC(C)C1C2=C(CC(C)(C)CC2=O)ON1c1ccccc1 (centres undefined)	-4.1% (inactive)
c1ccc(C2c3[nH]c4ccccc4c3CCN2Cc2cccn2-c2cccnc2)nc1 (centres undefined)	7.54% (inactive)
Cc1ccc(CCNC(=O)CN2C(=O)CSc3ccc(S(=O)(=O)N4CCOCC4)cc32)cc1	4.19% (inactive)

Structure (SMILES)	activity change
CCn1ccnc1CN(C)Cc1nc(-c2ccc3c(c2)OCO3)no1	-1.19% (inactive)
C[C@@H]1CN([C@H](C)CO)C(=O)CCCn2nncc2CO[C@@H]1CN(C)S(=O)(=O)c1cccc(C#N)c1	-103% (active)
CC1(c2cccc(N)c2)OCCO1	-12.6% (inactive)
Cc1ccc(NC(=O)c2ccco2)cc1	4.6% (inactive)
CC(C)CC1C(=O)N(Cc2cn(CC3CCCCC3)nn2)CCS(=O)(=O)N1Cc1ccc(-c2ccc(Cl)cc2)cc1 (centres undefined)	4.02% (inactive)
Cc1ccc([C@H]2N[C@]3(CCCN(Cc4ccccc4)C3=O)[C@H]3C(=O)N(Cc4ccccc4)C(=O)[C@@H]23)cc1	4.9% (inactive)
Cc1ccccc1C(=O)Nc1cccc(-c2nnc(SCC(=O)O)n2C)c1	-82.3% (active)
O=C(O)c1ccc(F)c(S(=O)(=O)Nc2ccccc2)c1	-0.905% (inactive)
Cc1ccc(-n2c(SCC(=O)NCCC3=CCCCC3)nc3n[nH]c(C)c3c2=N)cc1Cl	-4.71% (inactive)
COC(=O)N(C)C[C@@H]1OCc2cnnn2CCCC(=O)N([C@@H](C)CO)C[C@@H]1C	5.22% (inactive)
CSCCC(NC(=O)COc1ccccc1)C(=O)OCCOc1ccc(Br)cc1 (centres undefined)	-21.4% (inactive)
O[C@H]1C[C@H](c2ccc(Cl)cc2)N(Cc2cccs2)C[C@@H]1n1cc(C2CC2)nn1	8.43% (inactive)
CCc1cc(C(=O)N(CC)CC(=O)Nc2c(F)cccc2F)sc1C	6.15% (inactive)
Cc1ccc(C(=O)Nc2ccccc2-c2ccccc2)cc1S(=O)(=O)Nc1ccccc1	-81.2% (active)
Cc1ccc(OCc2nnc(SC3CCc4ccccc4C3=O)n2C)cc1 (centres undefined)	-114% (active)
COc1ccc(CC(=O)Nc2c(C(N)=O)oc3ccccc23)cc1	-8.15% (inactive)
Cc1ccccc1CN1CCN(C(=O)c2cccc(F)c2)CC1	-16.7% (inactive)
CNC(=O)NC(=O)C(C)N1CCN(C/C=C/c2ccccc2)CC1 (centres undefined)	-32.3% (inactive)
CNS(=O)(=O)c1ccc2c(c1)[nH]c(=S)n2C	9.63% (inactive)
O=C(CSc1nc2[nH]ncc2c(=O)n1-c1ccccc1)N1CCCc2ccccc21	-184% (active)
COCOCCn1cc(CN2CCS(=O)(=O)N(Cc3ccc(-c4ccccc4)cc3)C(CC(C)C)C2=O)nn1 (centres undefined)	-28.9% (inactive)
COc1ccc(-c2ccc(CN3C(CC(C)C)C(=O)N(Cc4cn(CC5CCCCC5)nn4)CCS3(=O)=O)cc2)cn1 (centres undefined)	-18% (inactive)
Cc1cc(S(=O)(=O)NC2CCCC2)ccc1-n1cnnn1	-70.6% (active)

Structure (SMILES)	activity change
O=C(/C=C/c1ccc(Cl)cc1)N1CCN(c2ccccc2[N+](=O)[O-])CC1	-108% (active)
O=C(NCCOc1ccccc1)c1ccccc1F	2.92% (inactive)
O=S(=O)(Nc1ccccc1Br)c1cccs1	8.03% (inactive)
Nc1cc(=O)c2[nH]cnc2[nH]1	4.52% (inactive)
COc1ccc([C@H]2CC(=O)C=C(c3ccc(CO)cc3)C2)cc1	22.6% (inactive)
Cc1ccc(S(=O)(=O)/N=C2\C=C(NS(=O)(=O)c3ccc(C)cc3)C(=O)c3ccccc32)cc1	17.4% (inactive)
COc1ccc(N)cc1NC(=O)CN1CCOCC1	1.24% (inactive)
CCOc1ccc(S(=O)(=O)N2CCC(c3ccccc3)CC2)cc1C(=O)O	-0.0458% (inactive)
COc1ccc(CN2CCC(c3nc4ccc(Cl)cc4[nH]3)CC2)cc1	-98.1% (active)
Cc1ccc(S(=O)(=O)N2C[C@H]3n4c(=O)ccc(=O)n4C[C@H](OC(=O)NC4CCCC4)[C@@]3(O)C2)cc1	-5.45% (inactive)
O=C(NCc1nnnn1-c1ccc(Cl)cc1)c1ccc2c(c1)OCO2	-10.1% (inactive)
Cn1cc(CN2CCC(C(O)CCc3ccccc3)CC2)c(-c2ccccc2F)n1 (centres undefined)	-8.61% (inactive)
Cc1cc2oc(=O)cc(CN(C)Cc3ccc(OC(F)F)cc3)c2cc1Cl	-76% (active)
O=C1CC[C@H](O)CCN1[C@H](CSc1ccc(Br)cc1)Cc1ccccc1	8.81% (inactive)
Cc1ccc(S(=O)(=O)N2[C@@H](c3cccc(Cl)c3)C(C(=O)O)=CC[C@H]2c2ccc(Cl)c(Cl)c2)cc1	-2.17% (inactive)
CSc1ncccc1C(=O)N1CCCC(Nc2ccc(F)c(F)c2)C1 (centres undefined)	-0.997% (inactive)
COc1ccc(NC(=O)c2sc3nc(C)nc(N4CCN(c5ccccn5)CC4)c3c2C)c(OC)c1	-30.8% (inactive)
Cc1ccccc1-c1ccc2c(c1)O[C@@H](CN(C)Cc1ccc(C(=O)O)cc1)[C@@H](C)CN([C@H](C)CO)S2(=O)=O	16.7% (inactive)
CCn1c(CN2C(=O)CSc3ccccc32)n[nH]c1=S	-86.9% (active)
Cc1nc(N2CCN(c3ccccn3)CC2)c2c(C)c(C(=O)Nc3ccc(F)c(Cl)c3)sc2n1	-77.6% (active)
